The nature of assay [1]: OV-KATE Cancer Cell Toxicity qHTS against the NCATS CANVASS Library (AID 1347345). The conditions noted are these: OV-KATE cells viability, CellTiter-Glo luminescence, 72 h; series mostly up to 38.3 µM. The procedure, abridged:
(§1)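 Per well, 1000 cells; exposure 72 h with compound at 11 final concentrations; readout CellTiter-Glo luminescence.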

The nature of assay [2]: OV-SAHO Cancer Cell Toxicity qHTS against the NCATS CANVASS Library (AID 1347348). Note: nearly all actives have a fitted effect of over 55% in size. The conditions noted are these: OV-SAHO viability, CellTiter-Glo luminescence, 72 h; series mostly up to 38.3 µM. The gist of the method:
as §1
(In general: Quantitative high-throughput screening tests each substance at several concentrations.)

Assay [3] is described as follows: SW1088 Cancer Cell Toxicity qHTS against the NCATS CANVASS Library (AID 1347350). Note: nearly all actives have a fitted effect of over 75% in size. Note: potency is the fitted concentration of half-maximal effect. The conditions noted are these: SW1088 viability, CellTiter-Glo luminescence, 72 h; series mostly up to 38.3 µM. The procedure, abridged:
as §1

The nature of assay [4]: A2780 Cisplatin Sensitive Ovarian Cancer Cell Toxicity qHTS against the NCATS CANVASS Library (AID 1347353). Note: nearly all actives have a fitted effect of over 60% in size. Note: potency is the fitted concentration of half-maximal effect. The conditions noted are these: A2780 ovarian cancer viability, ATPLite luminescence, 72 h; series mostly up to 46.1 µM. The gist of the method:
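Luminescent ATP content (ATPLite, 10 min at room temperature) served as the read-out after cells had been exposed to compounds for 72 hours at 37 °C. Dosing followed an 11-point concentration series.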

The nature of assay [5]: HEK-293 Cancer Cell Toxicity qHTS against the NCATS CANVASS Library (AID 1347355). Note: nearly all actives have a fitted effect of over 65% in size. Note: potency is the fitted concentration of half-maximal effect. The conditions noted are these: HEK-293 viability, CellTiter-Glo luminescence, 72 h; series mostly up to 46.1 µM. The gist of the method: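 Luminescent ATP read-out (CellTiter-Glo, 15min at room temperature) measures survival after cells face an 11-point compound series for 72 hours at 37 degrees C/5% CO2.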

Assay [6] can be described thus: HEK293 24hr Apoptosis Induction qHTS against the NCATS CANVASS Library (AID 1347359). The conditions noted are these: HEK293 caspase-3/7 activation, Caspase-Glo luminescence; series mostly up to 46.1 µM. The gist of the method: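 Caspase-3/7 activation measured as luminescence from the DEVD-based Caspase-Glo reagent, 15 min at room temperature, following 24-hour compound treatment of HEK293 cells.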

Assay [7] can be described thus: KB-8-5-11 Cancer Cell Toxicity qHTS against the NCATS CANVASS Library (AID 1347364). Note: nearly all actives have a fitted effect of over 75% in size. Note: potency is the fitted concentration of half-maximal effect. The note with it: KB-8-5-11 MDR cells viability, CellTiter-Glo, 72 h; series mostly up to 46.1 µM. The gist of the method: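 Plate 500 KB-8-5-11 cells per well in DMEM + 10% FBS, add compounds by pin transfer, incubate 72 hr at 37C. Add CellTiter-Glo, wait 10 minutes at room temperature, read luminescence.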

Assay [8] in a line: SDT Cancer Cell Toxicity qHTS against the NCATS CANVASS Library (AID 1347365). Note: nearly all actives have a fitted effect of over 60% in size. Note: potency is the fitted concentration of half-maximal effect. The note with it: SDT dog glioma viability, ATP luminescence, 72 h; series mostly up to 46.1 µM. The procedure, abridged:
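qHTS, SDT dog glioma line, 500 cells/well; cpds 11 pts; 72 hr, 37C, 5% CO2; CellTiterGlo ATP luminescence.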

Assay [9] can be described thus: G06 Cancer Cell Toxicity qHTS against the NCATS CANVASS Library (AID 1347368). Note: nearly all actives have a fitted effect of over 60% in size. Note: potency is the fitted concentration of half-maximal effect. The conditions noted are these: G06 dog glioma cells, viability ATP luminescence, 72 h; series mostly up to 46.1 µM. The gist of the method: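 Dog G06 glioma line, 500 cells/well; cpds pin-transferred, 11-pt; 72 hr, 37C/5% CO2; CellTiterGlo luminescence (ATP) endpoint.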
A short description of assay [10]: qHTS for Hypoxia signaling pathway (HIF-1) antagonists against the NCATS CANVASS Library (AID 1347374). Note: nearly all actives have a fitted effect of over 60% in size. Note: potency is the fitted concentration of half-maximal effect. The note with it: HRE-bla ME-180 cells, HIF-1 beta-lactamase reporter, CoCl2; series mostly up to 38.3 µM. The procedure, abridged:
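HRE-bla ME-180 cells in medium with 0.5% dialyzed FBS received compounds (11-point series) plus CoCl2 (60 uM addition stock) for 17 hrs at 37C. Beta-lactamase activity read with CCF4 (405 nm ex, 460/530 nm em); CellTiter-Glo viability measured in same wells.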

Assay [11] in a line: DH5-alpha competent E. coli microbial cell viability qHTS against the NCATS CANVASS Library (AID 1347377). The conditions noted are these: BacTiter-Glo ATP luminescence, overnight; series mostly up to 46.1 µM. The procedure, abridged: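 qHTS, 11-pt; E. coli DH5-alpha, 0.2 OD; o/n 37C/5% CO2; BacTiter-Glo, 20 min RT; luminescence.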

Assay [12] can be described thus: qHTS for Activators of p53 Stress Response Pathway screened against the NCATS CANVASS Library (AID 1347388). The note with it: p53RE-bla HCT-116, beta-lactamase reporter, 16 h; series mostly up to 46.1 µM. The procedure, abridged:
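Beta-lactamase reporter driven by p53 response elements in HCT-116 cells, read as the 460 nm/530 nm emission ratio after CCF4 loading, following 16 h of exposure to an 11-point series. Cell viability was measured in the same wells by CellTiter-Glo luminescence.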

A short description of assay [13]: qHTS for inhibitors of ER calcium dysfunction: SERCaMP assay screened against the NCATS CANVASS Library (AID 1347393). Note: nearly all actives have a fitted effect of over 40% in size. Note: potency is the fitted concentration of half-maximal effect. The conditions noted are these: SH-SY5Y GLuc-SERCaMP (Gaussia luciferase released on ER calcium loss) secretion, thapsigargin, luminescence; series mostly up to 76.6 µM. The procedure, abridged: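 Thapsigargin-induced ER calcium depletion drives GLuc-SERCaMP secretion from SH-SY5Y cells; compounds given 16 h beforehand were scored by lowered coelenterazine luminescence after 4 h challenge.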

A short description of assay [14]: qHTS for inhibitors of Wild type Zika virus screened against the NCATS CANVASS Library (AID 1347396).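 Note: ATP luminescence of surviving cells so rescue from viral cell killing.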 The note with it: Vero cells, Zika virus CPE, CellTiter-Glo, 72 h; series mostly up to 45.9 µM. The gist of the method:
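Using ATP-based luminescence (CellTiter Glo), this screen scores rescue of Vero 766 cells from wild-type Zika killing at 72 h post-infection. Compounds are tested in a concentration series.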

Assay [15] has as its target Luciferin 4-monooxygenase (Photinus pyralis) (UniProt P08659). The assay is described as follows: Firefly luciferase counterscreen qHTS: Assay Interference Panel against the NCATS CANVASS Library (AID 1347363). The note with it: purified firefly luciferase, luminescence inhibition, 5 min; series mostly up to 57.5 µM. The procedure, abridged: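 Luminescence inhibition readout: compounds (11-point qHTS) sat 15 min at room temperature with substrate mix (0.013 mM luciferin and ATP), then firefly luciferase was added and signal read 5 min later.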
For orientation: Counterscreens check selectivity or assay interference.

Assay [16] can be described thus: Inflammasome Signaling qHTS Counterscreen: IL-1-beta AlphaLISA counterscreen against the NCATS CANVASS Library (AID 1347381).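 Note: cell-free check with purified IL-1β in medium and no THP-1 cells.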 The note with it: Purified IL-1beta AlphaLISA signal interference counterscreen; series mostly up to 57.5 µM. The gist of the method: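 Cell-free interference check: compounds added to medium spiked with 4 pg purified IL-1β. Anti-IL-1β acceptor beads (6 ug/mL) with 0.6 nM biotinylated antibody added for 1 h at RT, then streptavidin donor beads (24 ug/mL) for 30 min in the dark. AlphaLISA read at 680/615 nm.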

Assay [17] is described as follows: qHTS for activators of Nrf2/ARE signaling pathway screened against the NCATS CANVASS Library (AID 1347391). Note: nearly all actives have a fitted effect of over 60% in size. The note with it: ARE-bla HepG2, beta-lactamase reporter, 16 h; series mostly up to 46.1 µM. The procedure, abridged: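 Plate ARE-bla HepG2 cells at 2000/well and let them settle 5 h. Pin-transfer compounds in DMSO, incubate 16 h at 37C. Load CCF4 for 2 h at room temperature and read blue/green fluorescence.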

A short description of assay [18]: HPAF-II 12hr Apoptosis Induction qHTS against the NCATS CANVASS Library (AID 1347358). The conditions noted are these: HPAF-II caspase-3/7 Caspase-Glo luminescence; series mostly up to 46.1 µM. The gist of the method:
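500 HPAF-II cells/well; cmpds 11-pt; 12 hr, 37 degrees C/5% CO2; Caspase-Glo 3/7 added, 15 min RT dark; luminescence read. Doxorubicin titration as control.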

The nature of assay [19]: qHTS for ATAD5 Agonist screened against the NCATS CANVASS Library (AID 1347367). The note with it: HEK293T ATAD5-luciferase reporter, luminescence, 16 h; series mostly up to 46.1 µM. The procedure, abridged:
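Luminescence read-out: ATAD5-driven luciferase in stably transfected HEK 293T cells, which rises post-transcriptionally with DNA damage. Cells were exposed 16hr at 37C to test compound; a CellTiter-Fluor fluorescence read (1hr) measured viability first.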

Assay [20] in a line: qHTS for activators of dead-cell proteases activity screened against the NCATS CANVASS Library (AID 1347392).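 Note: luminescence from protease leaking out of membrane-damaged cells cleaving impermeant substrate; rising signal means more cytotoxicity.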 The note with it: HepG2 cytotoxicity, dead-cell protease luminescence, 5 h; series mostly up to 46.1 µM. The procedure, abridged:
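Compounds are pin-transferred onto attached HepG2 cells, giving 11 final concentrations. After 5 h at 37C, AAF-aminoluciferin reagent is added and luminescence is recorded at room temperature.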

Records with an inconclusive call do not appear. Activity calls are given as the source filed them. Calls come from the whole dose curve; as a rule, active = well fitted curve in the direction sought with a large enough effect; inconclusive = small, poorly fitted or top-dose-only effect, or another doubt; inactive = no such curve, though single readings can be large; an effect the other way counts as inactive or inconclusive. Square brackets hold non-standard residues; d marks the D form. Peptide text beside a SMILES is read from it. ξ: configuration not given here. ξL = CC(C)CC(N)C(=O)O

This is an account of results in PubChem BioAssay (NCATS).

Luciferin 4-monooxygenase (Photinus pyralis), sequence (P08659 whole entry, looked up): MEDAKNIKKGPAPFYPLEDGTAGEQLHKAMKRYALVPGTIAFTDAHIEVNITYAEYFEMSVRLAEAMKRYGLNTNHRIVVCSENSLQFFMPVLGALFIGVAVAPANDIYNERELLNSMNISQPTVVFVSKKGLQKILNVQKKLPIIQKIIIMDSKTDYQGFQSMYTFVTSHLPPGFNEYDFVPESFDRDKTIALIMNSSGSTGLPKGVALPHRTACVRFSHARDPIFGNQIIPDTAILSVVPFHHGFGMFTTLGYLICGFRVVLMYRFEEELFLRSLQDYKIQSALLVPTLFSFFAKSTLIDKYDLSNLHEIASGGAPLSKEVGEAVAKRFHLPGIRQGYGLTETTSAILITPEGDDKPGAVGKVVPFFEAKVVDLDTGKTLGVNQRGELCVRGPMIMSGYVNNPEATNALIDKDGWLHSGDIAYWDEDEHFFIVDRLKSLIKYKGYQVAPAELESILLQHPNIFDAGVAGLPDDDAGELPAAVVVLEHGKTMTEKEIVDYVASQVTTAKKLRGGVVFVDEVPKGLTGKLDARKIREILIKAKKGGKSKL

With `C[C@@]12CCC[C@@](C)(C(=O)O)[C@H]1CC[C@@]13C[C@@H](CC[C@H]12)[C@](C)(O)C3`, the Potency entry in assay [1], in assay [2], in [3], in [4], in assay [5] and in [6] was “inactive” in each case. Moreover, the Potency entry in [7], in assay [8], in assay [9], in [10], in [12] and in [13] was “inactive” in each case. The molecule was classed as inactive in assay [11] and in [14].
With `C/C(=C\[C@@H](C)CC/C=C/CC/C=C/C(=O)O)[C@@H](O)[C@H](C)C(=O)CCCC1CC(=O)NC(=O)C1`, the Potency entry in [1], in [2], in assay [3], in [4], in assay [5] and in [6] was “inactive” throughout. The Potency entry in assay [15], in [7], in assay [9], in assay [10], in assay [12] and in assay [17] was “inactive” in each case. The Potency entry in assay [13] is “inactive”. The molecule was classed as inactive in assay [11], in assay [16] and in assay [14].
Consider `C=CC(C)(C)C(=O)[C@@H](C)[C@@H]1CC[C@@](C)(C=C)O1`, for which the Potency result in assay [1], in [2], in assay [3], in [4], in assay [5] and in assay [18] was “inactive” each time. For the same molecule, the Potency entry in assay [15], in [7], in [8], in assay [19], in assay [9] and in assay [10] was “inactive” throughout. Further, the Potency entry in [12], in [17] and in assay [13] was “inactive” each time. The molecule was classed as inactive in assay [11], in [16] and in [14].
With `CN1CC[C@@]2([C@@]34CCN(C)[C@@H]3Nc3ccccc34)c3ccccc3N[C@@H]12`, the Potency result in assay [1], in assay [2], in [3], in [4], in assay [5] and in assay [15] was “inactive” in each case. In addition, the Potency entry in assay [7], in assay [19], in assay [10], in assay [12], in [17] and in assay [20] was “inactive” in each case. Besides, the call in assay [16] and in assay [14] was inactive.
As for `CC[C@@H](C)[C@H]1NC(=O)C(CC(C)C)NC(=O)[C@@H](CC(C)C)NC(=O)[C@H](Cc2c[nH]c3ccccc23)NC(=O)CNC(=O)[C@@H](CC(N)=O)NC1=O` (stereo partly drawn) (cyclo(GW[dL][ξL][dI][dN])), the Potency result in [1], in assay [4], in [18], in [15], in [12] and in assay [17] was “inactive” throughout. In addition, in assay [13], the Potency result is “inactive”. The Potency was 11.9 µM (active) in assay [3], 11.8 µM (active) in assay [5] and 16.6 µM (active) in assay [8]. The outcome in assay [11], in assay [16] and in assay [14] was inactive.
Regarding `COc1ccc(-c2oc3cc(OC)cc(OC)c3c(=O)c2O)cc1`, the Potency result in assay [1], in assay [2], in assay [18], in assay [6], in assay [15] and in [19] was “inactive” throughout. Besides, the Potency result in assay [12], in assay [17] and in [20] was “inactive” throughout. The Potency is 18.7 µM (active) in assay [5], 10.5 µM (active) in assay [8], 9.35 µM (active) in assay [9] and 0.472 µM (active) in assay [10]. Further, the molecule was classed as inactive in assay [11], in assay [16] and in assay [14].
`CC[C@H]1[C@@H](C)[C@@H](c2cc(OC)c(OC)cc2OC)[C@H](C)[C@@H](c2cc(OC)c(OC)cc2OC)[C@@]12C=C(OC)C(=O)C=C2OC`: the Potency in assay [3] is 11.9 µM (active); in [4] it was 9.35 µM (active); in [5], 14.8 µM (active); in assay [7], 29.6 µM (active); in assay [13] it was 0.86 µM (active). Besides, the Potency result in assay [15], in assay [19] and in assay [20] was “inactive” in each case. For the same molecule, the molecule was called inactive in assay [11] and in [16].
